Out of some 3,300 compounds screened, about 280 (8.5%) were called active. This is one part of a sample in which actives are shown more often than they occur. A number with no mark means an inactive call.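 The calls were made as follows: active = mean growth inhibition over the two runs of 50% or more; inactive = mean growth inhibition under 50%.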
assay: A549 NSCLC cell proliferation inhibitors – ATP luminescence, human non-small cell lung line, primary screen (AID 371); conditions: at 10 µM, hits give high values;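 also: compound exposure lasted 72 h before the ATP read; 0% = untreated cell signal and 100% = no luminescence left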

SMILES | growth inhibition
CC(NC(=O)Nc1nnc(C(F)(F)F)s1)(C(F)(F)F)C(F)(F)F | 11.8%
COc1ccccc1Nc1ncnc2c1cnn2-c1cccc(C)c1 | 6.73%
COc1ccccc1N(Cc1cc2cccc(C)c2[nH]c1=O)C(=O)C(C)C | 12.1%
OC(CCN1CCCCC1)(c1ccccc1)C1CCCCC1 (stereo not drawn) | 1.96%
Cc1[nH]nc2c1C(CCc1ccccc1)C(C#N)=C(N)O2 (stereo not drawn) | 0.1%
CCOC(=O)C1/C(=N\O)CC(C)(O)C(C(=O)OCC)C1c1ccc(OC)c(OC)c1 (stereo not drawn) | 2.33%
Cn1c(N2CCOCC2)nc2c1c(=O)n(Cc1ccc(Cl)c(Cl)c1)c(=O)n2C | 36.7%
CN(Cc1ccccc1)Cc1c[nH]c2ccccc12 | 5.38%
O=c1cc(O)nc2n1CCCS2 | 2.49%
CCc1oc2ccccc2c1C(=O)c1cc(Br)c(O)c(Br)c1 | 67.4% (active)
CC(=O)N=C(N)Sc1nc2ccccc2[nH]1 | 6.73%
O=C1C2ON(c3ccccc3)C(c3ccncc3)C2C(=O)N1c1ccc(Br)cc1 (stereo not drawn) | -9.58%
CC(C)CN1C(=O)NC(NC(=O)c2cccnc2)(C(F)(F)F)C1=O (stereo not drawn) | -0.36%
Cc1nc(N2CCOCC2)c(C#N)c2c1COC(C)(C)C2 | 12.7%
CCOC(=O)c1n[nH]c2ccccc12 | -3.73%
c1ccc(-c2nnc3n2N=C(c2ccc4c(c2)OCO4)CS3)nc1 | 13.4%
CCCCCn1c2nc3ccccc3nc2c2c(=O)n(CC(C)C)cnc21 | -1.51%
CCC(=O)Nc1nc2ccccc2n1CCN(C)C | 4.62%
O=c1[nH]cnc2c1cnn2Cc1ccccc1 | -3.92%
Cc1nn(CC(N)=O)c(=O)c2ccccc12 | 25.7%
O=C1NC(=O)C(c2cn(-c3ccccc3)nc2-c2ccc(F)cc2)N1 (stereo not drawn) | 10.6%
Cc1ccc(CNC(=O)c2cc3c(=O)n4ccccc4nc3n(Cc3ccco3)c2=N)cc1 | 92.5% (active)
Cn1c(CSc2ncn[nH]2)nc2ccccc21 | -2.84%
FC(F)(F)c1cccc(-n2cccc2/C=N/n2cnnc2)c1 | 9.69%
CCOC(=O)c1cnn2c1[nH]c(=O)c1ccccc12 | 7.89%

SMILES | growth inhibition
O=C(CCCN1C(=O)c2ccccc2C1=O)N1CCC(c2ccccc2)C1 (stereo not drawn) | -0.61%
Nc1c(Br)cc2oc(-c3ccccc3)nc2c1Br | 31.4%
Cc1nc(-c2coc3cc(OCC(=O)O)ccc3c2=O)cs1 | 13.4%
COC(=O)C(NC(C)=O)(Nc1ccc(Br)cc1)C(=O)OC | 36.9%
CC1(C)NC(=O)N(CC(O)Cn2nnc3ccccc32)C1=O (stereo not drawn) | 8.44%
O=S1(=O)C[C@@H](N2CCOCC2)[C@H](N2CCOCC2)C1 | 3.83%
O=C(Oc1oc(-c2ccco2)nc1C=Nc1ccccc1)c1ccoc1 | 34.4%
O=S(=O)(c1ccccc1)N1CCC(N2CCCCCC2)CC1 | 11.3%
C=C(C)CN(CC)CCC(=O)Nc1ccc(OC)cc1OC | 4.6%
c1ccc(CN2CCN(c3nc(-c4ccccn4)nc4ccccc34)CC2)cc1 | 60% (active)
Cn1c[n+](C)cc1/C=N/O | -3.08%
CC1(C)Cc2c(sc3c4nnnn4c4nnnn4c23)CO1 | 62.4% (active)
COc1cccc(C2=CC(c3ccccc3)n3ncnc3N2)c1 (stereo not drawn) | 11.9%
CCOP(=O)(c1ccccc1)c1nc(-c2ccc(F)cc2)oc1N1CCCCC1 (stereo not drawn) | 35.1%
N#CC1=C(N)NC(SCc2ccc(Cl)cc2)=C(C#N)C12CCCCC2 | 91% (active)
Nc1nnnn1N=C1CCCCC1 | -2.31%
COc1ccc(C(=O)C(CN2CCCC2)c2ccccc2)cc1 (stereo not drawn) | 88.2% (active)
CCCCC(=O)C1CCN(Cc2ccccc2)CC1 | -7.27%
CCN(CC)CCNC(=O)c1c(C)oc2cc(Br)c(OC)cc12 | 29.2%
COc1ccc(Nc2cc(C)nc3ccccc23)cc1 | 31.3%
COc1ccc(OC)c(C2C(C#N)=C(N)Oc3cc(C)[nH]c(=O)c32)c1 (stereo not drawn) | 3.98%
Cc1cc(=O)oc2c(CN3CCC(C)CC3)c(O)c(Cl)cc12 | -0.87%
COc1nnnc2c1sc1nc(N3CCOCC3)c3c(c12)CC(C)(C)OC3 | -0.53%
CCOC(=O)CSc1nnc(C)c(=O)[nH]1 | 2.53%
CC(C)(C)C1CCC2(CC1)C(C#N)=C(SCC(=O)Nc1ccccc1)NC(=O)C2C#N (stereo not drawn) | 70.2% (active)

SMILES | growth inhibition
CCN(CC)CCCN1C(=O)C(O)=C(C(=O)c2ccc(C)o2)C1c1ccc(C)o1 (stereo not drawn) | 5.46%
Cc1nnc2n(Cc3ccccc3)c(=O)c3c4c(sc3n12)CN(Cc1ccccc1)CC4 | 40.6%
Nc1cccc(C(=O)O)c1 | 4.57%
CCc1ccc(NC(=O)CSC2=C(C#N)C(c3ccc4c(c3)OCO4)CC(=O)N2)cc1 (stereo not drawn) | 8.25%
CCCCC(C(=O)O)C(C)CC(=O)Nc1cccc(C(=O)O)c1 (stereo not drawn) | -1.54%
O=CNC(=O)c1ccccc1C(=O)O | -1.48%
CCOC(=O)c1c(C)[nH]c(/C(C)=N/O)c1C | 12.8%
O=C(NCC(F)(F)F)Nc1nnc(C(F)(F)F)s1 | 17.9%
CC1(C)Cc2c(C#N)c(N3CCOCC3)nc(-c3ccccc3)c2CO1 | 13.6%
COc1ccc2c(c1OC)C(=O)N1c3ccccc3C(=O)N(c3ccccc3)C21 (stereo not drawn) | 36.5%
CCCCNC(=O)N1CCOCCOCCN(C(=O)NCCCC)CCOCC1 | 2.17%
COc1cc([C@@H]2c3cc4c(cc3[C@H](O)[C@H]3COC(=O)[C@H]23)OCO4)cc(OC)c1OC | 66.9% (active)
COc1cccc(C2C(C(=O)c3cc4ccccc4o3)=C(O)C(=O)N2CCN(C)C)c1OC (stereo not drawn) | 1.22%
Cc1cccc(OCCN2CSC(=S)N(C)C2)c1 | 51.6% (active)
COc1cccc(/C=C2/CN(C)CC3=C2OC(N)=C(C#N)C3c2cccc(OC)c2)c1 (stereo not drawn) | 67.5% (active)
[N-]=[N+]=CC(=O)c1ccnc(C(=O)C=[N+]=[N-])c1 | 23.6%
CSc1nc2sc3c(c2c2nnnn12)CC(C)(C)OC3 | 9.43%
CCOc1ccc2c(C)nc(NC3=NC(C)(C)C=C(C)N3)nc2c1 | 72% (active)
O=c1c2ccccc2[nH]c(=S)n1CCN1CCC(=C(c2ccc(F)cc2)c2ccc(F)cc2)CC1 | 69.1% (active)
CCOC(=O)COc1nc(N(C)C)nc(N(C)C)n1 | -5.85%
CCSC1=C(C#N)C(c2cccs2)C(C(=O)OC)=C(C)N1 (stereo not drawn) | 30.4%
CC1(C)Cc2c(C#N)c(NCCN3CCOCC3)nc(-c3ccco3)c2CO1 | 3.05%
COc1cccc(OC)c1OCCN1CCN(C(=O)c2ccco2)CC1 | 2.2%
N#Cc1ccc(-c2ccco2)nc1SCC(=O)c1ccc(Cl)cc1 | 36.8%
N#Cc1c(-c2ccccc2Cl)cc(C2CC2)nc1N | 11.8%

SMILES | growth inhibition
COc1ccc(C(=O)c2ccc(N3CCOCC3)cc2)c(OC)c1 | 44.9%
C1CCC(C(CC2CCCCN2)C2CCCCC2)CC1 (stereo not drawn) | 91.8% (active)
CCOc1cccc(-c2nnc3sc(C4CCCCC4)nn23)c1 | 79% (active)
CCCCc1nc(NCCN2CCOCC2)c(C#N)c2c1COC(C)(C)C2 | 1.05%
CC(=O)/C(C#N)=C1\NC(=O)C(Cc2ccccc2)S1 (stereo not drawn) | 56% (active)
c1ccc2c(c1)[nH]c1c(N3CCN(C4CCCCC4)CC3)ncnc12 | 37.9%
CC(C)(C)c1cccc(/C=N/O)c1O | 84.1% (active)
COc1ccccc1-c1nn2c(-c3ccco3)nnc2s1 | 21.8%
Cn1c(=O)c2c(nc(NCc3ccco3)n2Cc2ccc(Cl)cc2Cl)n(C)c1=O | 0.48%
Oc1c(I)cc(Cl)c2cccnc12 | 68.5% (active)
CCN(CC)c1ccc(C2Nc3cccc4cccc(c34)N2)c(O)c1 | 77.5% (active)
N#CC1=C(SCc2ccccc2)NC2=C(C(=O)CCC2)C1c1ccc2c(c1)OCO2 (stereo not drawn) | 35.2%
Cc1nnc(SCCC#N)n(CCC#N)c1=O | -2.27%
CCC(NC(=O)Nc1nnc(C(F)(F)F)s1)(C(F)(F)F)C(F)(F)F | 81.7% (active)
CCc1nc(N2CCN(C(=O)c3ccccc3)CC2)c(C#N)c2c1COC(C)(C)C2 | 36.6%
CC1N(O)C(c2ccc(Cl)cc2Cl)N(O)C1(C)C (stereo not drawn) | -11.8%
CSc1nc(NC(C)=O)nc(C)c1Cl | 3.88%
COc1cc(-c2nn3c(-c4ccccn4)nnc3s2)cc(OC)c1OC | -8.06%
COC(=O)CSc1nc(C)c(Oc2ccccc2)c(=O)[nH]1 | -3.23%
O=c1c(-c2ccc3c(c2)OCCO3)c(C(F)(F)F)oc2cc(O)cc(O)c12 | 71.1% (active)
Cc1ccsc1C1NC(=O)c2c(sc3c2CCCC3)N1 (stereo not drawn) | 45.3%
CC(C)OC(=O)C(C#N)c1nc2ccccc2nc1N1CCCC1 (stereo not drawn) | 18.3%
CSc1nc2[nH]c3c(c2c2ncnn12)CCCC3 | 38.4%

— PubChem BioAssay AID371 (SRMLSC, 2006)
